# Assays:
# [1] = target: Serine/threonine-protein kinase 26 (Homo sapiens) (UniProt Q9P289); settings: at 1 µM;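 further: mean inhibition of MST4 kinase activity, reported from the GSK PKIS inhibitor-set screening panel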
# [2] = target: Serine/threonine-protein kinase PAK 1 (Homo sapiens) (UniProt Q13153); settings: at 0.1 µM
# [3] = target: Serine/threonine-protein kinase PAK 1 (Homo sapiens) (UniProt Q13153); settings: at 1 µM
# [4] = target: Serine/threonine-protein kinase PAK 2 (Homo sapiens) (UniProt Q13177); settings: at 0.1 µM
# [5] = target: Serine/threonine-protein kinase PAK 2 (Homo sapiens) (UniProt Q13177); settings: at 1 µM
# [6] = target: Serine/threonine-protein kinase PAK 3 (Homo sapiens) (UniProt O75914); settings: at 0.1 µM
# [7] = target: Serine/threonine-protein kinase PAK 3 (Homo sapiens) (UniProt O75914); settings: at 1 µM
# [8] = target: Serine/threonine-protein kinase PAK 5 (Homo sapiens) (UniProt Q9P286); settings: at 0.1 µM
# [9] = target: Serine/threonine-protein kinase PAK 5 (Homo sapiens) (UniProt Q9P286); settings: at 1 µM
# [10] = target: Serine/threonine-protein kinase PAK 6 (Homo sapiens) (UniProt Q9NQU5); settings: at 0.1 µM;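 further: mean PAK6 inhibition reported from the GSK PKIS screen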
# Chain of Serine/threonine-protein kinase PAK 6 (Homo sapiens) (Q9NQU5 whole entry, looked up): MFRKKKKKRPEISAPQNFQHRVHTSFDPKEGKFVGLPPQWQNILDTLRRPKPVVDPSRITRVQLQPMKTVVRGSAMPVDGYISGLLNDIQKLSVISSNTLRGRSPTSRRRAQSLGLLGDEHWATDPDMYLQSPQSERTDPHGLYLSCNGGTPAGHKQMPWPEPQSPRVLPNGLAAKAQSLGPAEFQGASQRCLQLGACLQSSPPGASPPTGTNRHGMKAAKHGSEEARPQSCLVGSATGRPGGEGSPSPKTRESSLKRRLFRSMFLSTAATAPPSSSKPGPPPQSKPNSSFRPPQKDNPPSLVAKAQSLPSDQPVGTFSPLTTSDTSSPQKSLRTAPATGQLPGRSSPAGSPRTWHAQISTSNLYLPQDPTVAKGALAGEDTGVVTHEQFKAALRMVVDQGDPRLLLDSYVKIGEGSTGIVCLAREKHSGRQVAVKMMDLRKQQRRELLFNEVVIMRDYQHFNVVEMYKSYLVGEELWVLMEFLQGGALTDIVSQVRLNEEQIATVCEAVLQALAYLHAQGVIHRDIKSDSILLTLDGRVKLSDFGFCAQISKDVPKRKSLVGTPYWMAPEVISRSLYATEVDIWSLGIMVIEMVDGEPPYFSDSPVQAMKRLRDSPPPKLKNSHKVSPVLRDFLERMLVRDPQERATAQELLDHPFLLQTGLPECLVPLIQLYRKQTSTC
# Chain of Serine/threonine-protein kinase PAK 3 (Homo sapiens) (O75914 whole entry, looked up): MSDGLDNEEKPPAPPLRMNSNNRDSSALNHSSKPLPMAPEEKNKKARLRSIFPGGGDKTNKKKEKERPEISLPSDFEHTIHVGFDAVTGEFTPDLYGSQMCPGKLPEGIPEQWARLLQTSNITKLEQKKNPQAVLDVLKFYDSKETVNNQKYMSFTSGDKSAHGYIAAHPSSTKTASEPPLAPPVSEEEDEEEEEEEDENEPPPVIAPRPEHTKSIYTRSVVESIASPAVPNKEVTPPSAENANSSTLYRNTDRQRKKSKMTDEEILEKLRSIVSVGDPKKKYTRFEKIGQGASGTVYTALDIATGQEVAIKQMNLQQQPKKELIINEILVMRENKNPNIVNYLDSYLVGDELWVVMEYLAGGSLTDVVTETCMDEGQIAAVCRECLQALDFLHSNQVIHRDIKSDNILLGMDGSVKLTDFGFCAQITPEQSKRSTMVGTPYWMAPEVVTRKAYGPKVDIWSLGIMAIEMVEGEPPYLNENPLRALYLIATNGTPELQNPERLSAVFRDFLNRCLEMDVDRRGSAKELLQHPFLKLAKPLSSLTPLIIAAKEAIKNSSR
# Chain of Serine/threonine-protein kinase 26 (Homo sapiens) (Q9P289 2-416 limits assumed): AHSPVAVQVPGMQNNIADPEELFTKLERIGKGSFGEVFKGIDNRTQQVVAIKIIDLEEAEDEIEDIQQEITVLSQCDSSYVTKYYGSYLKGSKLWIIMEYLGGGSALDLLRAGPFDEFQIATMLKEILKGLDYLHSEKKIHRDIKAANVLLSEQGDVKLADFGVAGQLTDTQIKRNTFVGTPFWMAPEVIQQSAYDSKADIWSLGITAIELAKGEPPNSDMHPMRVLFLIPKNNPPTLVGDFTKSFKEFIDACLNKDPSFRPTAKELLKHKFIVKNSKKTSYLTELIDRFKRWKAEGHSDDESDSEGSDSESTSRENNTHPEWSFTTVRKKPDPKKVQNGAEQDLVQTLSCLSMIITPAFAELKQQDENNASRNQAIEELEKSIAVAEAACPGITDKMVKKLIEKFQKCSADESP
# Chain of Serine/threonine-protein kinase PAK 2 (Homo sapiens) (Q13177 whole entry): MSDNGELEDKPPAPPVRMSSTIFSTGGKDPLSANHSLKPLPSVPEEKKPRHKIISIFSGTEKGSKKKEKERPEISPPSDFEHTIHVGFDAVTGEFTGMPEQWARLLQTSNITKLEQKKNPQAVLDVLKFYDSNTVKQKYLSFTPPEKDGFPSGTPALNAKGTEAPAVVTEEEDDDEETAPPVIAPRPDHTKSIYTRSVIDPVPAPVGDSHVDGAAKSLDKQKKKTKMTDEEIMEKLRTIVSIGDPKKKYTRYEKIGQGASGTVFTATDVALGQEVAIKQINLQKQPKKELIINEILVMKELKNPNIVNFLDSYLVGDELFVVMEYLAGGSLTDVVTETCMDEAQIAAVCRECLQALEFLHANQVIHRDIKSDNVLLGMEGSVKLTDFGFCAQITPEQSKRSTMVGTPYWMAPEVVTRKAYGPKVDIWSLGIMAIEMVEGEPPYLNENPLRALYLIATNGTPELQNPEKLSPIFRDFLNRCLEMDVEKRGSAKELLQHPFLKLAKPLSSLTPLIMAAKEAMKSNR
# Chain of Serine/threonine-protein kinase PAK 5 (Homo sapiens) (Q9P286 whole entry, looked up): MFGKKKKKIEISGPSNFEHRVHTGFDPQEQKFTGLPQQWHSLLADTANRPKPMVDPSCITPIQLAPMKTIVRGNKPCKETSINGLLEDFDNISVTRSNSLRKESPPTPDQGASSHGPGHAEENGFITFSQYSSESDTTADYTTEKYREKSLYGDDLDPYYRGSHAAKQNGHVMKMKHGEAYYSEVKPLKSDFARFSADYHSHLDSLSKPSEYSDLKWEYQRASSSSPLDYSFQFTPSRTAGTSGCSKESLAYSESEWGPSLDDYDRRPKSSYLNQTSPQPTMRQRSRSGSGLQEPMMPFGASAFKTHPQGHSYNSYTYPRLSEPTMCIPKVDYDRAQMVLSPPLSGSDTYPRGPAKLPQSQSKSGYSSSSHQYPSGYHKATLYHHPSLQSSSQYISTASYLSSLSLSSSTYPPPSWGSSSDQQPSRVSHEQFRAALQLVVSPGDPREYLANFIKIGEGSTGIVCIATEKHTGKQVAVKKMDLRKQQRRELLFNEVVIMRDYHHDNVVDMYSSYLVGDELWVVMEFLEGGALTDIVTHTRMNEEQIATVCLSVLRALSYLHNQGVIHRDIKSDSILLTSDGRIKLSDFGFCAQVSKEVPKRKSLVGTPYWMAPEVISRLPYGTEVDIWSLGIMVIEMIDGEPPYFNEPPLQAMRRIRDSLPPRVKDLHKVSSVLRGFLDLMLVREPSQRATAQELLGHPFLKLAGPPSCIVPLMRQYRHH
# Chain of Serine/threonine-protein kinase PAK 1 (Homo sapiens) (Q13153 whole entry): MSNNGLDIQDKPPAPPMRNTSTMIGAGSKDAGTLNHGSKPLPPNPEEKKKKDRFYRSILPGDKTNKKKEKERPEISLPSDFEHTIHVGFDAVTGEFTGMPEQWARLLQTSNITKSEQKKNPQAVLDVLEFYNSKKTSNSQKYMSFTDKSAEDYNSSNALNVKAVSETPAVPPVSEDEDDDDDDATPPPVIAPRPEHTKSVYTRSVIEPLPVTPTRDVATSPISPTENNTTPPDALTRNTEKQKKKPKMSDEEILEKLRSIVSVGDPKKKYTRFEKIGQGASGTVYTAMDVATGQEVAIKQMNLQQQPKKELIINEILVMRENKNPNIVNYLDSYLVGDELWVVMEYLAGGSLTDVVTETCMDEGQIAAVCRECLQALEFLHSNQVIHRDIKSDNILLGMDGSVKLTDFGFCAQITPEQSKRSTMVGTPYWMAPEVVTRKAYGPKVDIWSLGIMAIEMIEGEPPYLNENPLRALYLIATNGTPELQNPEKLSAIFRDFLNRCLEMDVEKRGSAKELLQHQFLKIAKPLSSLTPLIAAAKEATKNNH
Structure (SMILES),inhibition [1],inhibition [2],inhibition [3],inhibition [4],inhibition [5],inhibition [6],inhibition [7],inhibition [8],inhibition [9],inhibition [10]
CC(C)(CO)CNC(=O)c1ccc2c(c1)/C(=N/Nc1ccc(S(N)(=O)=O)cc1)C(=O)N2,7.27%,3.17%,3.48%,-1.4%,-0.42%,-1.02%,0.96%,-0.42%,0.12%,2.03%
COC(=O)Nc1nc2ccc(Oc3ccc(NC(=O)Nc4cccc(Cl)c4)cc3)cc2[nH]1,1.03%,5.21%,1.37%,-0.81%,0.02%,1.03%,2.18%,2.63%,3.67%,-3.19%
CCc1nn2ncccc2c1-c1ccnc(NC2CC2)n1,1.56%,3.36%,4.68%,1.85%,1.62%,3.09%,3.37%,-2.62%,0.37%,-9.47%
COc1ccc(-c2cc3c(N)ncnc3o2)cc1,0.97%,-2.64%,-0.27%,-2.02%,-0.84%,-1.87%,-1.01%,-1.3%,-1.65%,-8.16%
CS(=O)(=O)CCNCc1coc(-c2ccc3ncnc(Nc4ccc(OCc5ccccc5)cc4)c3c2)c1,2.64%,2.37%,4.92%,0.82%,0.14%,3.37%,3.31%,3.59%,3.38%,-4%
CCn1c(-c2nonc2N)nc2c(C#CC(C)(C)O)ncc(OC3CCNCC3)c21,4.19%,2.8%,8.91%,1.98%,13.5%,2.99%,8.39%,34.6%,80.1%,14.6%
CN(C)CCOc1ccc(-c2nc(-c3ccncc3)c(-c3ccc4c(c3)CC/C4=N\O)[nH]2)cc1,-0.6%,4.61%,9.24%,2.66%,2.42%,3.85%,4.82%,7.4%,7.07%,-7.61%
CC(C)COC(=O)c1ccc2c(c1)/C(=C/Nc1ccc(S(N)(=O)=O)cc1)C(=O)N2,10.7%,-0.34%,1.52%,-2.84%,0.1%,-2.65%,-0.22%,-0.7%,5.79%,11.9%
Cc1cccc2c1NC(=O)/C2=N\Nc1ccc(S(N)(=O)=O)cc1,-4.46%,7.85%,5.96%,2.44%,1.43%,3.43%,3.88%,11.2%,2.81%,3.7%
CCn1c(-c2nonc2N)nc2c(C#CC(C)(C)O)nc(OC[C@H](N)c3ccccc3)cc21,28.1%,1.29%,3.91%,1.1%,10.9%,2.18%,4.83%,37.3%,70.9%,49.4%
CC1=C(C(=O)Nc2cc(Cl)c3[nH]ncc3c2)C(c2ccc(C(F)(F)F)cc2)CC(=O)N1 (stereo not given),8.39%,3.76%,4.55%,0.71%,2.32%,4.06%,3.69%,0.42%,4.84%,-4.08%
COc1cc(/C=N/Nc2ncnc3[nH]ncc23)ccc1O,5.4%,1.82%,6.64%,2.22%,1.35%,4.08%,4.44%,10.5%,11.8%,-5.57%
Cc1ccc(O)cc1Nc1ccnc2cc(-c3ccccn3)ccc12,-0.53%,7.92%,8.64%,3.37%,2.71%,4.92%,5%,3.23%,0.07%,4.84%
Fc1ccc(-c2nn3ncccc3c2-c2ccnc(Nc3ccc4c(c3)OCCO4)n2)cc1,7.97%,5.7%,9.76%,1.46%,2.5%,4.83%,4.47%,-1.83%,-2.83%,-0.14%
COc1cc2ncn(-c3cc(OCc4ccccc4C(F)(F)F)c(C(=O)N(C)C)s3)c2cc1OC,3.36%,-0.17%,-2.04%,-1.09%,-0.86%,-0.48%,-0.61%,-6.21%,0.3%,-7.29%
Fc1ccc(-c2nn3ccccc3c2-c2ccncc2)cc1,2.42%,3.29%,1.62%,-0.13%,-0.1%,1.29%,1.75%,-0.38%,-4.35%,4.75%
FC(F)(F)c1cccc(-c2nn3ncccc3c2-c2ccnc(Nc3ccc4c(c3)OCCO4)n2)c1,0.56%,3.7%,3.72%,1.01%,1.43%,1.69%,2.03%,-5.89%,-2.25%,-3.42%
c1ccc(-c2nc3n(c2-c2ccc4c(c2)OCO4)CCC3)nc1,-1.91%,3.44%,6.33%,-0.09%,-0.63%,1.57%,2.08%,3.16%,-0.63%,4.69%
CCn1c(-c2nonc2N)nc2ccccc21,-1.31%,5%,6.81%,3.34%,2.08%,1.86%,4.13%,5.02%,8.78%,0.13%
CCN(CC)S(=O)(=O)c1ccc(OC)c(Nc2ncc(-c3ccccc3)o2)c1,2.13%,-1.78%,3.9%,-0.97%,0.12%,0.22%,1.76%,8.61%,-0.8%,5.19%
CN1CCC(n2cnc(-c3ccc(F)cc3)c2-c2ccnc(Nc3ccccc3)n2)CC1,5.17%,1.24%,4.02%,0.86%,-0.38%,2.18%,2.38%,-3.93%,4.44%,-9.85%
Cc1ccc2c(-c3ccnc(Nc4ccccc4)n3)c(-c3ccc(F)cc3)nn2n1,0%,3.46%,6.67%,2.41%,1.9%,3.55%,4.22%,8.15%,2.93%,1.48%
COC(=O)c1sc(-n2cnc3cc(OC)c(OC)cc32)cc1OCc1ccccc1C(F)(F)F,0.54%,7.38%,9.12%,1.91%,1.84%,3.84%,4.18%,-1.22%,-4.74%,-7.92%
CCN1CCC(CC(=O)Nc2n[nH]c3nnc(-c4cccc(F)c4F)cc23)CC1,1.9%,3.95%,4.17%,2.09%,0.33%,3.91%,1.02%,2%,0.92%,4.45%
NC(=O)c1sc(-n2cnc3ccc(C(F)(F)F)cc32)cc1OCc1ccccc1Br,0.41%,5.7%,7.84%,0.77%,1.46%,3.71%,3.48%,1.98%,3.21%,-5.11%
CCCN(CCS(C)(=O)=O)Cc1ccc(-c2ccc3ncnc(Nc4ccc(OCc5cccc(F)c5)c(Cl)c4)c3c2)o1,2.97%,5.02%,3.91%,0.72%,0.92%,1.58%,2.05%,3.25%,9.68%,-9.75%
CNC(=O)c1cccc(C#Cc2cncnc2Nc2ccc(OCc3cccc(F)c3)c(Cl)c2)c1,4.41%,2.05%,1.45%,0.68%,1.72%,-0.16%,0.51%,7.61%,-2.53%,9.54%
CC(=O)Nc1cccc(C#Cc2cncnc2Nc2ccc(OCc3cccc(F)c3)c(Cl)c2)c1,-0.92%,3.48%,6.05%,2.19%,1.41%,2.92%,3.79%,-5.54%,1.62%,2.97%
N#Cc1c(NC(=O)c2ccc(F)cc2)sc2c1CCCC2,2.43%,-0.82%,3.8%,0.64%,0.15%,1.5%,1.26%,-0.93%,-0.51%,-7.52%
